# In all, about 69,000 compounds went through this assay and about 8,600 (12%) showed an effect of 50% or more. Shown is part of a subset that was picked to be rich in strong results.
# Tested on: Plasmodium berghei
# Experiment: Screen against P. berghei liver stage (PbLuc), transformed with Luciferase, at 10uM
# Type: functional, HepG2
# Details: tested at 10 uM
row,Structure (SMILES),INHIBITION [%]
1,O=C(Cc1cccnc1)N1CCC(c2nnc(-c3ccccn3)o2)CC1,1.5235
2,Cn1cc(CN2CCCC3(CCN(C(=O)c4ccoc4)C3)C2)cn1 (stereo not given),42.7
3,Cc1ccccc1C1(CNC(=O)NCCc2nnc3n2CCC3)CC1,-25.3
4,CC1CCN(c2nc3c(cnn3-c3ccccc3)c(=O)[nH]2)CC1,89.6
5,CCn1cc(C(=O)N2CCOCC2)cn1,-60.9
6,Cc1nn(C)c(Cl)c1C1CCCN1Cc1ccccn1 (stereo not given),8.64
7,C[C@@H]1CN(C(=O)CCN2CCCC2)CC[C@@]1(O)C1CCOCC1,25.4
8,COc1ccc(CN2CCCCC2Cn2nc(C)nc2C)cc1F (stereo not given),-37.7
9,Cc1ccc(OCC2CCCN(C(=O)c3csc(CN(C)C)n3)C2)cc1 (stereo not given),31
10,Cc1nonc1CC(=O)N1C[C@H]2CC[C@@H](C1)N(Cc1ccccc1)C2=O,0.139
11,CCCOc1cc(C)ccc1NC(=O)N(C)Cc1cnn(C)c1,38.5
12,CCCn1ccnc1-c1nccn1CCn1cnnc1,50.5
13,O=c1c2c[nH]c(N3CCCC3)nc-2cn1C1CCS(=O)(=O)C1 (stereo not given),42.1
14,O=C1COC2(CCN(Cc3ccncc3)CC2)CN1,-55
15,CC1c2ncc(Cn3cccn3)n2CCN1c1ncccn1 (stereo not given),23.1
16,CS(=O)(=O)CCS(=O)(=O)Cc1cc(Cl)c2c(c1)OCCCO2,25.5
17,Cc1cnn(CC(C)NCc2ccc(OCC(N)=O)cc2)c1 (stereo not given),58.5
18,Cc1[nH]nc(CCC(=O)NCC2COc3ccccc3C2)c1C (stereo not given),13.7
19,CN(Cc1ccccc1)C1(C(=O)O)Cc2ccccc2C1,26.1
20,Cc1nc(-c2cc(C(=O)NCCN3CCOCC3)c3ccccn23)cs1,-11.6
21,Cn1ncc(C(=O)OCC2CCN(c3ccccc3)C2)c1C(F)F (stereo not given),9.96
22,CC(Cn1cccn1)NC(=O)NCc1ccoc1 (stereo not given),15.6
23,Cc1oc(C)c(C(=O)NCc2cccc(C(N)=O)c2)c1C,-39.7
24,N#Cc1cnn(-c2ccc(C(=O)N(C3CCCCC3)C3CC3)cc2)c1N,17.5
25,COc1ccc2c(c1)OCC(Cc1cnccc1N)C2 (stereo not given),29
26,CC1CCN(CC(O)CNc2ccc(Cl)cn2)CC1 (stereo not given),35.6
27,Cc1nc(C2CCN(C(C)C)CC2)sc1Br,30.4
28,CN(C)c1cc(C(F)(F)F)nc(N2CCCC2c2ccccn2)n1 (stereo not given),-84.3

row,Structure (SMILES),INHIBITION [%]
1,COCCc1noc(CN2CCCC2c2noc(C(C)C)n2)n1 (stereo not given),21.8
2,COc1ccc2[nH]cc(-c3ccnc(N4CCC(C)CC4)n3)c2c1,36.7
3,O=S(=O)(Nc1ccc2c(c1)OCCO2)N1CCCCC1,8.44
4,COC[C@@H]1CCC[C@@]12CN(C(=O)N1CCCC1)CCO2,52.1
5,CN1CCN(c2ncc(-c3cnccn3)c([C@H]3CCCO3)n2)CC1,14.7
6,COCCN(C)CC(=O)N1C[C@@H]2CC[C@H]1CN(C(=O)c1ccncc1)C2,8.57
7,Cc1noc(C)c1C(=O)N1Cc2ncn(C)c2C(COCC(C)C)C1 (stereo not given),36.7
8,CCC1=N[C@@]2(CC[C@@H]3CN(CC(C)C)C[C@@H]32)C(=O)N1,24.9
9,CCc1nc(CN(C)C2CCCN(c3cccnn3)C2)no1 (stereo not given),14.1
10,Cc1cc(N2CCC(NC(C)Cc3ccsc3)CC2)nc(N)n1 (stereo not given),64.9
11,CCOc1cc(NC(=O)N2CCC(c3nnc[nH]3)CC2)ccc1C,56.6
12,COCCN1CCN(Cc2nc3c(s2)CCCC3)[C@H]2CS(=O)(=O)C[C@H]21,-27.6
13,O=S(=O)(CCCN1CCCCC1Cn1cncn1)c1ccccc1 (stereo not given),-29.8
14,Cn1cccc1C(=O)N1CCN(Cc2ccncc2)c2ncccc2C1,-33
15,CCn1c(=NC(=O)CSCC(=O)Nc2nccs2)sc2ccccc21,88.1
16,FC(F)C(F)(F)COCc1ncnn1-c1ccc2c(c1)OCO2,-98.6
17,CC(C)N(CCCNC(=O)C1CCCN(C(N)=O)C1)S(C)(=O)=O (stereo not given),36.5
18,CCn1cc(CN2CCC(c3nnc(CN(C)C)n3CC)CC2)cn1,15.1
19,Cc1csc(C(C)(C)NCC(=O)N(C)Cc2ccc(C)o2)n1,11.3
20,Cn1cc(C(=O)N2CCCC(c3ccncc3)C2)cn1 (stereo not given),-16.5
21,CCC(CO)N(Cc1ccc(C(=O)O)cc1)Cc1ccsc1 (stereo not given),15
22,O=C([C@H]1COC[C@H]2CN(C3CCCC3)C[C@H]21)N1CCCO1,71.4
23,Cc1cc(C(N)=O)ccc1NC(=O)N1CCN(c2cccs2)CC1,65.6
24,O=C(Cc1cccnc1)N1CCC2(CC1)CCN(C1CCOC1)C2 (stereo not given),53.4
25,CCCn1nc2c(cc1=O)CN(Cc1c(C)noc1C)CC2,2.69
26,CCN(Cc1ccncc1)C1CCCN(Cc2ccc(F)cc2Cl)C1 (stereo not given),62.4
27,CCOCC(O)CN1CCN(C(=O)c2ccccc2F)CC1 (stereo not given),-35.7
